Values joined by “and” are separate entries in the source; they are usually repeats but may differ in a detail not shown here. Equal values may be shown once. The panel holds about 79,000 compounds, 15% with a hit somewhere; the sample as a whole holds those more often. A number with no mark means an inactive call. Active and inactive are the calls of the source. Cut-off read from the data, not from the text of the source: active = growth inhibition above about 70%; inactive = the rest.

Test [1] can be described thus: NCI Yeast Anticancer Drug Screen. Data for the rad50 strain (AID 155).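 Note: 0% = growth of vehicle-only cultures of the same strain.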 The note with it: S. cerevisiae rad50 strain growth inhibition; at 50.0 µM; active compounds read high. The procedure, abridged: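 Growth of the mutant yeast was measured after compound exposure and referenced to vehicle-treated cultures.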
A short description of test [2]: NCI Yeast Anticancer Drug Screen. Data for the mec2-1 strain (AID 157). The note with it: S. cerevisiae mec2-1 strain, active compounds read high. Put shortly: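 Using mec2-1 yeast: add compound, measure growth, express inhibition versus vehicle-treated cultures.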
Test [3] in a line: NCI Yeast Anticancer Drug Screen. Data for the sgs1 mgt1 strain (AID 161).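 Note: 0% = growth of cultures given vehicle only.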 The conditions noted are these: S. cerevisiae sgs1 mgt1 strain, active compounds read high. The procedure, abridged: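 Percent growth inhibition was derived by comparing compound-exposed mutant yeast with vehicle-exposed cultures. The strain carries alterations in DNA damage repair.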
Test [4] in a line: NCI Yeast Anticancer Drug Screen. Data for the cln2 rad14 strain (AID 165).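 Note: 0% = growth equal to vehicle treated cultures.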 The note with it: S. cerevisiae cln2 rad14 strain, active compounds read high. The procedure, abridged: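 Yeast strain cln2 rad14, bearing defects in cell cycle control and DNA repair, serves as the test system; values reflect growth inhibition compared with vehicle.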
Test [5] can be described thus: NCI Yeast Anticancer Drug Screen. Data for the bub3 strain (AID 167). The conditions noted are these: S. cerevisiae bub3 mutant strain, active compounds read high. The procedure, abridged:
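Whole-cell yeast assay. The mutant strain was incubated with compounds, and growth inhibition was determined by comparison with vehicle-treated cells.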

Test [6] can be described thus: NCI Yeast Anticancer Drug Screen. Data for the mlh1 rad18 strain (AID 175). The conditions noted are these: S. cerevisiae mlh1 rad18 strain growth inhibition, active compounds read high. Put shortly: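 Steps: expose repair-defective yeast to compound; measure growth; express inhibition against vehicle-treated controls.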
The mark [7] stands for this setting: at 5.0 µM (retest, dose inferred, filed as 0.5).
Setting [8] is: at 50.0 µM (retest, dose inferred, filed as 5.0).

As for `CCCCc1c(C)[nH]c(=S)[nH]c1=O`, the growth inhibition in test [1] is -6.15% and 5.3%; in test [2] (at 50.0 µM), -14.8% and -14.1%; in test [3] (at 50.0 µM) it was -4.35% and 0.4%; in test [4] (at 50.0 µM) it was -6.1% and 13.2%; in test [5] (at 50.0 µM) it was -0.05% and 15%; in test [6] (at 50.0 µM), -5.45% and 2%.
For the compound `CC(=O)Nc1ccc(S(=O)c2ccc(NC(C)=O)cc2)cc1`, the growth inhibition in test [1] was -25.6% and 12%; in test [2] (at 50.0 µM) it was -21.3% and 9.5%; in test [3] (at 50.0 µM), -45.5% and 12.1%; in test [4] (at 50.0 µM), 7.1% and -22.4%; in test [5] (at 50.0 µM), -15.6% and 10.3%; in test [6] (at 50.0 µM) it was -34.8% and 24.6%.
With `C=CCOC(=O)C(C)OC(=O)C(C)O` (stereo not drawn), the growth inhibition was 35.3% and 15.3% in test [1]; 11.8% and 10.6% in test [2] (at 50.0 µM); 11.6% and -4% in test [4] (at 50.0 µM); 6.85% and -0.4% in test [5] (at 50.0 µM); 9.85% and 1.9% in test [6] (at 50.0 µM).
Consider `O=C(O)c1cc([N+](=O)[O-])c2c(c1)P(=O)(O)c1cc(C(=O)O)cc([N+](=O)[O-])c1O2`, for which the growth inhibition in test [1] is 19.9% and 10.8%; in test [2] (at 50.0 µM) it was -1.35% and 3.05%; in test [4] (at 50.0 µM), 5.9% and 4.05%; in test [5] (at 50.0 µM) it was -0.6% and -2.1%; in test [6] (at 50.0 µM), 13.7% and 7.85%.
`NC(C(=O)O)C(O)C(=O)O` (stereo not drawn): the growth inhibition in test [1] was -14% and 2.7%; in test [2] (at 50.0 µM), 5.85% and 8.65%; in test [3] (at 50.0 µM), 2.85% and -6.75%; in test [4] (at 50.0 µM), 10.4% and -5.6%; in test [5] (at 50.0 µM), -5.75% and 4.05%; in test [6] (at 50.0 µM) it was 0.55% and -7.3%.
For `O=C(CCCCCCCCC(=O)NCC1(c2ccccc2)CCN(Cc2ccccc2)CC1)NCC1(c2ccccc2)CCN(Cc2ccccc2)CC1`, the growth inhibition in test [1] was -7.45% and 8.25%; in test [2] (at 50.0 µM), -17.1% and 6.25%; in test [3] (at 50.0 µM) it was -13.8% and -19.2%; in test [4] (at 50.0 µM) it was -11.4% and 2.2%; in test [6] (at 50.0 µM), -0.55% and 26.4%.
As for `O=C(O)C(Cc1ccccc1)Cc1ccccc1`, the growth inhibition in test [1] was -11.6% and 20.8%; in test [3] (at 50.0 µM) it was -14.4% and 9.8%; in test [4] (at 50.0 µM), -40.1% and 29.2%; in test [5] (at 50.0 µM), -22.9% and 43.5%; in test [6] (at 50.0 µM), 3.75% and 35.2%.
Take `CCCCCCCCCCCC[n+]1ccccc1` (tested in a mixture with another compound): the growth inhibition was 91% (active) in test [2] (setting [7]); 96% (active) in test [2] (setting [8]); 99.1% (active) in test [2] (at 50.0 µM); 31% in test [3] (setting [7]); 97% (active) in test [3] (setting [8]); 99.1% (active) in test [3] (at 50.0 µM). For the same compound, the growth inhibition in test [4] (setting [7]) is 18%; in test [4] (setting [8]), 94% (active); in test [4] (at 50.0 µM) it was 98.5% (active); in test [5] (setting [7]) it was 88% (active); in test [5] (setting [8]), 96% (active); in test [5] (at 50.0 µM), 99.2% (active). Besides, the growth inhibition in test [6] (setting [7]) is 21%; in test [6] (setting [8]) it was 95% (active); in test [6] (at 50.0 µM), 99% (active).
Turning to `CN(C)CC1CCCC(CN(C)C)C1=O` (stereo not drawn), the growth inhibition was -13.4% and -21.9% in test [1]; 26.9% and -9.95% in test [2] (at 50.0 µM); -16% and -39.5% in test [3] (at 50.0 µM); 33% and -30.4% in test [4] (at 50.0 µM); -16.1% and -22.1% in test [5] (at 50.0 µM); -2% and -13.8% in test [6] (at 50.0 µM).
Regarding `O=C1C=CC(=O)N1C1CCCCCCCCCCC1`, the growth inhibition in test [2] (setting [7]) was 46%; in test [2] (setting [8]), 58%; in test [2] (at 50.0 µM) it was 86% (active); in test [3] (setting [7]), 44%; in test [3] (setting [8]), 98% (active); in test [4] (setting [7]) it was 56%. For the same compound, the growth inhibition in test [4] (setting [8]) is 98% (active); in test [5] (setting [7]), 71% (active); in test [5] (setting [8]) it was 97% (active); in test [6] (setting [7]), 30%; in test [6] (setting [8]), 61%; in test [6] (at 50.0 µM) it was 79.4% (active).
Regarding `Cn1c(=O)c2[nH]cnc2n(C)c1=O`, the growth inhibition is 4.5% and 10.1% in test [1]; -16.1% and 2.3% in test [2] (at 50.0 µM); -35.5% and -20.8% in test [3] (at 50.0 µM); -23.8% and -9.25% in test [4] (at 50.0 µM); -3.95% and -2.2% in test [5] (at 50.0 µM); 19.1% and 2.8% in test [6] (at 50.0 µM).
Turning to `Cc1c2cc(O)c(=O)cc-2oc2cc(O)c(O)cc12`, the growth inhibition in test [2] (at 50.0 µM) is 29.6% and 6.2%; in test [3] (at 50.0 µM), 36.1% and 50.1%; in test [4] (at 50.0 µM), 20.9% and 31.9%; in test [5] (at 50.0 µM), 36.7% and 47.6%; in test [6] (at 50.0 µM) it was 40.1% and 34.9%.
`CC(=O)Nc1nc(-c2ccccc2)cs1`: the growth inhibition in test [2] (setting [7]) is -4%; in test [2] (setting [8]) it was 4%; in test [3] (setting [7]), -2%; in test [3] (setting [8]), 23%; in test [4] (setting [7]) it was 7%; in test [4] (setting [8]) it was -5%. The growth inhibition is -1% in test [5] (setting [7]), 6% in test [5] (setting [8]), -11% in test [6] (setting [7]) and 2% in test [6] (setting [8]).
For `C(CCc1nn[nH]n1)CCC1CCCCC1`, the growth inhibition is 10% in test [2] (setting [7]); 98% (active) in test [2] (setting [8]); 11% in test [3] (setting [7]); 95% (active) in test [3] (setting [8]); 19% in test [4] (setting [7]); 97% (active) in test [4] (setting [8]). Moreover, the growth inhibition in test [5] (setting [7]) is 11%; in test [5] (setting [8]), 98% (active); in test [6] (setting [7]) it was -16%; in test [6] (setting [8]), 97% (active).
Turning to `CCOc1ccc(C(C)=O)cc1`, the growth inhibition in test [1] is 10.7% and -0.6%; in test [2] (at 50.0 µM) it was 5.25% and 3.75%; in test [3] (at 50.0 µM), 5.85% and 3.85%; in test [4] (at 50.0 µM), 10.9% and 1.45%; in test [6] (at 50.0 µM) it was -2.05% and -7.45%.
As for `CC/C(=C(/CC)c1ccc(O)cc1)c1ccc(O)cc1`, the growth inhibition in test [2] (setting [7]) was 6%; in test [2] (setting [8]), 99% (active); in test [2] (at 50.0 µM) it was 98.8% (active); in test [3] (setting [7]), 5%; in test [3] (setting [8]), 100% (active); in test [3] (at 50.0 µM), 99.1% (active). Further, the growth inhibition is 39% in test [4] (setting [7]); 99% (active) in test [4] (setting [8]); 98% (active) in test [4] (at 50.0 µM); 22% in test [5] (setting [7]); 63% in test [5] (setting [8]); 99.5% (active) in test [5] (at 50.0 µM). The growth inhibition was 13% in test [6] (setting [7]), 97% (active) in test [6] (setting [8]) and 99.2% (active) in test [6] (at 50.0 µM).
On to `O=C(O)C1CCCCC1`, for which the growth inhibition was -5.9% and -10.2% in test [1]; -13.7% and 22.7% in test [3] (at 50.0 µM); 5.95% and -13.2% in test [4] (at 50.0 µM); 2.15% and 2.55% in test [5] (at 50.0 µM); 8.3% and 17.1% in test [6] (at 50.0 µM).
As for `CCN(CC)c1ccc(/C=C\C(=O)c2ccc(NC(C)=O)cc2)cc1`, the growth inhibition was -14% in test [2] (setting [7]); -21% in test [2] (setting [8]); 55.4% in test [2] (at 50.0 µM); -13% in test [3] (setting [7]); -2% in test [3] (setting [8]); 52% in test [3] (at 50.0 µM). For the same compound, the growth inhibition in test [4] (setting [7]) is -11%; in test [4] (setting [8]) it was -10%; in test [4] (at 50.0 µM), 28.6%; in test [5] (setting [7]), -12%; in test [5] (setting [8]) it was -4%; in test [5] (at 50.0 µM), 76.8% (active). Also, the growth inhibition in test [6] (setting [7]) is -21%; in test [6] (setting [8]), -9%; in test [6] (at 50.0 µM), 52%.
`O=[N+]([O-])c1ccc([I+]c2ccccc2)cc1`: the growth inhibition is 77% (active) in test [3] (setting [7]); 96% (active) in test [3] (setting [8]); 87.2% (active) in test [3] (at 50.0 µM); 30% in test [4] (setting [7]); 87% (active) in test [4] (setting [8]); 82.9% (active) in test [4] (at 50.0 µM). The growth inhibition was 61% in test [5] (setting [7]); 96% (active) in test [5] (setting [8]); 88.2% (active) in test [5] (at 50.0 µM); 82% (active) in test [6] (setting [7]); 95% (active) in test [6] (setting [8]).
